Laboratory results reported in PubChem BioAssay.
Active and inactive are the calls of the source. Unless noted, how the calls were made is not given here.

Tests used:
[1] = compounds binding Alexa647 anti-His antibody – biochemical, small-molecule microarray, 635 nm fluorescence, artefact control for SMM control protein annotation, primary screen (AID 1128); details: higher = more signal;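 further: score merges feature fluorescence with signal-to-noise for each printed compound spot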
[2] = system: Human papillomavirus type 1a E7 protein (residues 1-88); assay: HPV1a E7 small-molecule binders, primary screen, biochemical, small-molecule microarray, residues 1-88, 635 nm (AID 1129); details: small-molecule microarray binding, fluorescence 635 nm; higher = more signal
[3] = biological target: Focal adhesion kinase 1 (Homo sapiens) (UniProt Q05397); assay: PTK2 protein binding on printed compound slides – biochemical, small-molecule microarray, 635/667 nm fluorescence, BSA, DTT, primary screen (AID 1130); details: 635 nm fluorescence, higher = more signal;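 further: composite of spot emission at 667 nm and signal to noise over triplicate slides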
[4] = system: Fibrinogen (Alexa647-labelled); assay: Alexa647-fibrinogen binding to printed small molecules – biochemical, small-molecule microarray, 635/667 nm fluorescence, artefact control for SMM control-protein annotation, profiling panel (AID 1131); details: fibrinogen-A647 binding fluorescence, higher = more signal;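 further: z-score merges 667 nm fluorescence with per-spot signal-to-noise over triplicate slides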
[5] = biological target: Follistatin (Homo sapiens) (UniProt P19883); assay: FST protein binding to printed compounds – biochemical, small-molecule microarray, 635/667 nm fluorescence, primary screen (AID 1132); details: 635 nm fluorescence, higher = more signal
[6] = biological target: Fibroblast growth factor 2 (Homo sapiens) (UniProt P09038); assay: basic fibroblast growth factor binding to printed compounds – biochemical, small-molecule microarray, 635/667 nm fluorescence, primary screen (AID 1133); details: FGF2, fluorescence 635/667, higher = more signal
[7] = JC-1 mitochondrial potential readout, lung cancer cells – cell-based, A549, JC-1 fluorescence, basal, 24 h, 100 nL, profiling panel (AID 1138); details: higher = more signal;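 further: A549 lung adenocarcinoma cells under basal conditions with no added stimulus; test concentration not given here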
Lefty1 = Lefty1 protein binding to printed compounds – biochemical, small-molecule microarray, 635/667 nm fluorescence, primary screen (AID 1139); details: fluorescence 635/667, higher = more signal
[8] = system: wheat germ agglutinin (Triticum aestivum), Alexa647-labelled; assay: Alexa647-WGA lectin binding to printed small molecules – biochemical, small-molecule microarray, 635/667 nm fluorescence, artefact control for SMM control-protein annotation, profiling panel (AID 1140); details: WGA-A647 binding, 635 nm fluorescence, higher = more signal;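 further: score merges 667 nm feature emission with signal to noise over triplicate slides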
[9] = biological target: Luciferin 4-monooxygenase (Photinus pyralis) (UniProt P08659); assay: inhibition of purified Photinus pyralis luciferase – biochemical, luminescence, purified enzyme, 2006 set, primary screen (AID 1141); details: purified firefly luciferase, SteadyGlo luminescence, 30 min; higher = more signal, called active from +8 up or from −8 down;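 further: cell-free assay with purified firefly luciferase at 100 ng per well in PBS; test concentration not given here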
[10] = system: Wnt5a (protein binding on small-molecule microarray); assay: small molecules binding Wnt5a protein – biophysical, small-molecule microarray, 635/667 nm fluorescence, primary screen (AID 1142); details: 635 nm fluorescence, higher = more signal;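 further: fluorescence read at 667 nm with signal to noise per printed feature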
[11] = ATP-based viability of Huh7 replicon cells – cell-based, CellTiter-Glo luminescence, basal, 48 h, cytotoxicity control for HCV replication inhibitor project, primary screen (AID 1143); details: higher = more signal, called active from +8 up or from −8 down;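 further: Huh7 hepatoma cells carrying a hepatitis C replication reporter with no stimulus; test concentration not given here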
[12] = Pseudomonas biofilm growth suppression – PAO1 strain, BacTiter-Glo luminescence, LB-PBS, primary screen (AID 1144); details: P. aeruginosa PAO1 biofilm, 12 h, higher = more signal
[13] = basal CRE-LacZ reporter activity in PC12 – cell-based, unstimulated, primary screen (AID 1145); details: no forskolin, luminescence, 4.5 h, higher = more signal, called active from +8 up or from −8 down
[14] = forskolin-driven CRE-LacZ activity in PC12 – cell-based, CRE-LacZ reporter, forskolin-stimulated, primary screen (AID 1146); details: luminescence, 4.5 h, higher = more signal, called active from +8 up or from −8 down;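 further: PC12 cells with 6xCRE LacZ reporter stimulated by forskolin 10 µM; beta-galactosidase reporter signal reflecting CREB driven transcription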
[15] = biological target: Streptavidin (Streptomyces avidinii) (UniProt P22629); assay: compounds binding control protein streptavidin – biophysical, small-molecule microarray, 635/667 nm fluorescence, artefact control for SMM compound annotation, primary screen (AID 1147); details: higher = more signal;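 further: signal reflects streptavidin binding to arrayed compounds as a control protein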
[16] = probe aInhba binding on compound microarray – biochemical, small-molecule microarray, 635/667 nm fluorescence, primary screen (AID 1148); details: higher = more signal;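 further: score merges 667nm spot fluorescence with signal-to-noise for antibody binding to printed compounds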
Torsin-1A (Homo sapiens) [17] = biological target: Torsin-1A (Homo sapiens) (UniProt O14656); assay: TOR1A wild-type binding on microarray – cell lysate, small-molecule microarray, lysate, 635/667 nm, primary screen (AID 1149); details: COS7 hTOR1A-WT lysate, 635 nm fluorescence, higher = more signal
Torsin-1A (Homo sapiens) [18] = biological target: Torsin-1A (Homo sapiens) (UniProt O14656); assay: torsin A mutant lysate binding on microarrays – cell lysate, small-molecule microarray, COS7 lysate, 635/667 nm fluorescence, primary screen (AID 1150); details: COS7 hTOR1A mutant lysate, 635 nm fluorescence, higher = more signal;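 further: score pools 667 nm emission and signal to noise measuring lysate protein binding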
[19] = system: Sonic hedgehog protein (Shh); assay: Sonic hedgehog microarray binding compounds – biochemical, small-molecule microarray, 635/667 nm fluorescence, primary screen (AID 1151); details: 635 nm fluorescence, higher = more signal;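 further: Shh protein binding to compounds spotted on small-molecule microarray slides; score combines spot fluorescence intensity with signal-to-noise across triplicate slides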

Streptavidin (Streptomyces avidinii), sequence (P22629 whole entry, looked up): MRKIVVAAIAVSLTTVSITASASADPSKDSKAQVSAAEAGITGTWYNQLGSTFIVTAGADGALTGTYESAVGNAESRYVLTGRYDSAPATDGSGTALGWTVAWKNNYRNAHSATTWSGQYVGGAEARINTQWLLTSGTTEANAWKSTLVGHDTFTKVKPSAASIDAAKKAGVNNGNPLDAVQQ
Focal adhesion kinase 1 (Homo sapiens), sequence (Q05397 whole entry, looked up): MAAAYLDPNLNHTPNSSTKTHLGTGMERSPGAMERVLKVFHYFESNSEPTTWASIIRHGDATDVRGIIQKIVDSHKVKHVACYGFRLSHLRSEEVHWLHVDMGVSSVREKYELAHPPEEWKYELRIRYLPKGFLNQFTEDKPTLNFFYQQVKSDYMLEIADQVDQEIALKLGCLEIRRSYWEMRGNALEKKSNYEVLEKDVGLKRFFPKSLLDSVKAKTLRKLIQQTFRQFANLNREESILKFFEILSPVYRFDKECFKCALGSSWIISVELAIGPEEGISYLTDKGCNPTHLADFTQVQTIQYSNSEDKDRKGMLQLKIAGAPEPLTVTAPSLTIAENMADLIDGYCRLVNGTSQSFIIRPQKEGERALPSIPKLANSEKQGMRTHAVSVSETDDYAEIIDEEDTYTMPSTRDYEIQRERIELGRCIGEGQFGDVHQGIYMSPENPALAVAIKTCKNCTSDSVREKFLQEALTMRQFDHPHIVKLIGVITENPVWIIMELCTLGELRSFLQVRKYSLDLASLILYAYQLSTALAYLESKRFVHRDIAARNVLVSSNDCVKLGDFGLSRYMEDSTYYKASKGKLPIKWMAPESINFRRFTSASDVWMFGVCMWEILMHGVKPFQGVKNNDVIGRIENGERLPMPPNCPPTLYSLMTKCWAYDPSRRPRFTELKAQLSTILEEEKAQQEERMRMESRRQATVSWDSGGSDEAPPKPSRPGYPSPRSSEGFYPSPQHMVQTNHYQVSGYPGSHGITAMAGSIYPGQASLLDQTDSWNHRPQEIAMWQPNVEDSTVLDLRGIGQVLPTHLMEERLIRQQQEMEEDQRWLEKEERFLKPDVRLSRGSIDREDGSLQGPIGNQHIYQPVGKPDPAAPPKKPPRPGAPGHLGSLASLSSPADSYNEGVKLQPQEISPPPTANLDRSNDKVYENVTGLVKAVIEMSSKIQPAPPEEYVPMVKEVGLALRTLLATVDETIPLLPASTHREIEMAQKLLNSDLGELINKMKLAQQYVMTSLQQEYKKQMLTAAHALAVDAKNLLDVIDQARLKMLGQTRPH
Follistatin (Homo sapiens), sequence (P19883 whole entry, looked up): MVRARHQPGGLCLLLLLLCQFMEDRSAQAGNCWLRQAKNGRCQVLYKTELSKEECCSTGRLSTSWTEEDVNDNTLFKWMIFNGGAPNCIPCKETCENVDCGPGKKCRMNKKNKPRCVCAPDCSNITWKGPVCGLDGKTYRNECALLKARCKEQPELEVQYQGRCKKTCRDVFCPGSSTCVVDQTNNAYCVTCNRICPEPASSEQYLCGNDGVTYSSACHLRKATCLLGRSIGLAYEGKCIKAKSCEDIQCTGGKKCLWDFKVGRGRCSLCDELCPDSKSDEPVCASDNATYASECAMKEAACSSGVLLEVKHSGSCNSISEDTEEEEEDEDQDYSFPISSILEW
Fibroblast growth factor 2 (Homo sapiens), sequence (P09038 whole entry, looked up): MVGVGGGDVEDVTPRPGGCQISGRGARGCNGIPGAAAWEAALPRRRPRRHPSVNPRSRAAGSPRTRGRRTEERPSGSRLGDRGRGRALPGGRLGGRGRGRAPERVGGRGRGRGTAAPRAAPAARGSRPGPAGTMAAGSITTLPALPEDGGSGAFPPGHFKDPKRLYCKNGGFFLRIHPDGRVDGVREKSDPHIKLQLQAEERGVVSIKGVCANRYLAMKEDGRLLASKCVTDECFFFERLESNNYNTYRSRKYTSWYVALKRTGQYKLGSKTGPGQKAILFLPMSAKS
Luciferin 4-monooxygenase (Photinus pyralis), sequence (P08659 whole entry, looked up): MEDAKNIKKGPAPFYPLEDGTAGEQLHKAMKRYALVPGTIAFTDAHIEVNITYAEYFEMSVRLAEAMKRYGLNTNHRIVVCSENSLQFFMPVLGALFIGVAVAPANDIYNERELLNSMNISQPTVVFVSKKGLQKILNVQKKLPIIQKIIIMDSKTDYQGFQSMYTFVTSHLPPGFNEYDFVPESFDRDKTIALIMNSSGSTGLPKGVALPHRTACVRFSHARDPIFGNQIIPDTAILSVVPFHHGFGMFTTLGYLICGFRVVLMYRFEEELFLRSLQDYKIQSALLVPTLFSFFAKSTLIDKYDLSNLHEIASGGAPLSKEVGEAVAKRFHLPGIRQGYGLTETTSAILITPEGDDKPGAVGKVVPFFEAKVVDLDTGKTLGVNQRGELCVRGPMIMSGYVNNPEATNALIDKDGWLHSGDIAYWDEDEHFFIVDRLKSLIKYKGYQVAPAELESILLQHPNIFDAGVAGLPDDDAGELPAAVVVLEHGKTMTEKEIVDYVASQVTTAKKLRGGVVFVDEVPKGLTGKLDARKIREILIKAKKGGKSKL
Torsin-1A (Homo sapiens), sequence (O14656 whole entry, looked up): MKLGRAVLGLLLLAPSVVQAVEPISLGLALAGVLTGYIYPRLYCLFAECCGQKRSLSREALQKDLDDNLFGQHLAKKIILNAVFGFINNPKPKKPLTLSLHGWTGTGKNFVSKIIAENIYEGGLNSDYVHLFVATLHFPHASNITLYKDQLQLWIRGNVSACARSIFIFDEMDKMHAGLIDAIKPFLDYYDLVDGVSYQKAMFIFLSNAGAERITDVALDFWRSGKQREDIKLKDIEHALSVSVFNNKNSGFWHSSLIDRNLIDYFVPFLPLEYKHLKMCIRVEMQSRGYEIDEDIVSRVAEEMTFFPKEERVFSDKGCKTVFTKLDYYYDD

SMILES	composite z-score [1]	composite z-score [2]	composite z-score [3]	composite z-score [4]	composite z-score [5]	composite z-score [6]	z-score [7]	composite z-score (Lefty1)	composite z-score [8]	z-score [9]	composite z-score [10]	z-score [11]	z-score [12]	z-score [13]	z-score [14]	composite z-score [15]	composite z-score [16]	composite z-score (Torsin-1A (Homo sapiens) [17])	composite z-score (Torsin-1A (Homo sapiens) [18])	composite z-score [19]
O=C1C=C[C@@H](O)[C@@H]2[C@@H]3C(=O)N(c4ccc(F)cc4F)C(=O)[C@@H]3CC[C@@H]12	-0.0956	0.437	0.103	0.61	0.791	0.602	0.784	0.564	0.215	-1.71 (inactive)	0.15	-1.18 (inactive)	0.0333 (inactive)	0.332 (inactive)	0.41 (inactive)	0.275	-0.123	1.15	0.629	0.93
Cc1ccc(S(=O)(=O)N[C@H]2COC(=O)CC=C[C@@H](C)COC(=O)CC=C[C@@H]2C)cc1	-0.142	-0.408	0.309	-1.08	1.42	1.4	0.447	1.23	-0.678	-0.268 (inactive)	-0.0032	0.319 (inactive)	-0.748 (inactive)	-0.0223 (inactive)	0.113 (inactive)	0.407	-0.0645	0.346	-0.534	1.92
CO[C@@H]1COC(=O)[C@@H]2CCCN2C(=O)[C@@H](C)COC(=O)CC=C[C@H]1C	0.408	0.923	-0.194	0.527	0.365	1.51	-0.84	1.01	-0.0639	1.48 (inactive)	0.667	-0.193 (inactive)	-1.09 (inactive)	1.03 (inactive)	0.828 (inactive)	0.119	-0.0427	0.826	0.962	0.895
CC[C@@H](c1ccccc1)n1c(=O)n2n(c1=O)[C@H]1[C@H](O)[C@@H]3O[C@@H]3C(=O)[C@H]1CC2	-0.276	0.0346	0.0786	-0.0351	0.295	0.319	0.276	0.387	0.13	-1.23 (inactive)	-0.0319	-3.57 (inactive)	0.206 (inactive)	-1.02 (inactive)	2.92 (inactive)	0.092	-0.0762	0.0045	-0.146	0.678
COC(=O)CC=C[C@@H](C)[C@@H](C=NO[C@@H](C)c1cc(-c2c(C)cc(C)cc2C)no1)NS(=O)(=O)c1ccc(C)cc1	-1.02	-0.888	-0.0927	-0.494	-1.58	-1.44	-0.0778	-1.55	-0.665	1.14 (inactive)	-0.475	-2.83 (inactive)	0.054 (inactive)	4.2 (inactive)	0.0267 (inactive)	-0.195	-0.261	-1.05	-1.32	-1.63
CO[C@H]1COC(=O)CC=C[C@H](C)COC(=O)[C@@H](C)NC(=O)CC=C[C@@H]1C	2.07	-0.696	-0.775	-1.32	1.29	0.654	-1.61	1.72	-0.52	0.917 (inactive)	0.042	-2.06 (inactive)	-1.59 (inactive)	-0.31 (inactive)	-0.0543 (inactive)	0.0677	-0.25	2.78	2.8	2.08
CCOC(=O)[C@H](Cc1ccccc1)NC(=O)OC1CC(CCC2CC(CC)=NO2)OC2(CCCC(COC(=O)NCCC(C)C)O2)C1 (stereo not given in full)	0.272	0.55	0.271	0.305	0.0871	0.342	-0.0991	-0.033	0.668	0.772 (inactive)	0.0453	-0.24 (inactive)	0.636 (inactive)	0.105 (inactive)	0.703 (inactive)	0.851	-0.154	-0.182	0.225	0.135
COc1ccc(O[C@@H]2[C@H](O)CO[C@@H]2C=Cc2ccccc2)cc1	-0.198	-0.222	0.166	-0.223	0.409	0.758	-0.464	0.397	-0.124	-0.451 (inactive)	0.059	-2.79 (inactive)	-0.828 (inactive)	-0.613 (inactive)	-0.736 (inactive)	-0.0696	-0.128	-0.071	0.55	0.503
C=CC[C@@H]1C=C[C@H](ON=C(C)CCC(=O)OC[C@H]2O[C@H](C#Cc3ccccc3)C=C[C@@H]2Oc2ccc(C)cc2)[C@@H](CO)O1	-0.443	0.828	-0.0073	0.955	0.656	0.42	-0.0271	0.842	-0.0056	0.666 (inactive)	0.0897	-0.273 (inactive)	0.0915 (inactive)	-0.306 (inactive)	0.435 (inactive)	0.635	-0.0375	0.569	0.185	0.795
CC(C)[C@@H](OCc1ccccc1)[C@H](C)C=NOC[C@@H](O)COCc1ccco1	1.29	-0.244	-0.277	-1.75	-1.05	-1.37	-0.541	-0.801	-1.29	0.331 (inactive)	-0.304	-0.33 (inactive)	0.117 (inactive)	1.99 (inactive)	0.109 (inactive)	-2.14	-0.32	-0.712	-0.491	-1.11
